Measured values: the supplement of paper PMC13380429

Test system: Vero E6 infected with SARS-CoV-2
Assay: inhibition of SARS-CoV-2 cytopathic effect; higher = more antiviral protection, active = above 15
Settings: 48 h

Measured: inhibition of SARS-CoV-2 cytopathic effect

O=C(O)c1ccccc1Nc1cccc(C(F)(F)F)c1 [flufenamic-acid]
inactive: 1 nM -1.93% | 8.33 nM 0.57% | 100 nM -0.92% | 833.33 nM 0.82% | 10000 nM 0.1%

Cc1cccc(Nc2cc(Cl)nc(SCC(=O)O)n2)c1C [pirinixic-acid]
inactive: 1 nM -0.9% | 8.33 nM -0.95% | 100 nM -1.99% | 833.33 nM -0.44% | 10000 nM 2.81%

O=C(O)c1ccccc1Nc1cccc(OCc2ccc3ccccc3n2)c1
inactive: 1 nM -0.27% | 8.33 nM 2.38% | 100 nM 0.56% | 833.33 nM 0.3% | 10000 nM -0.51%

NCCCC[C@@H]1NC(=O)[C@@H](Cc2c[nH]c3ccccc23)NC(=O)[C@H](c2ccccc2)NC(=O)[C@@H]2C[C@@H](OC(=O)NCCN)CN2C(=O)[C@H](Cc2ccccc2)NC(=O)[C@H](Cc2ccc(OCc3ccccc3)cc2)NC1=O [pasireotide]
inactive: 1 nM -6.41% | 8.33 nM -8.12% | 100 nM -5.04% | 833.33 nM -4.91% | 10000 nM -5.41%

COc1cccc(N(C)C(=S)Oc2ccc3c(c2)CCCC3)n1 [liranaftate]
inactive: 1 nM -2.95% | 8.33 nM 1.62% | 100 nM 0.18% | 833.33 nM -0.32% | 10000 nM 1.9%

CN1CCC[C@@H]1CCO[C@](C)(c1ccccc1)c1ccc(Cl)cc1 [clemastine]
inactive: 1 nM 3.3% | 8.33 nM 4.37% | 100 nM 2.07% | 833.33 nM 0.78% | 10000 nM 0.68%
